Inconclusive results are not listed. Active and inactive are the calls of the source. The call rests on the fitted dose curve; in most records, active means well fitted inhibition curve with a large enough effect; inconclusive means small, poorly fitted or top-dose-only effect; inactive means flat fitted curve, though single readings scatter.
Columns and labels:
HB3 = experiment: qHTS profiling for inhibitors of Plasmodium falciparum proliferation (AID 504749);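 further: 0% = DMSO vehicle and full inhibition = artemisinin control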; conditions: P. falciparum in erythrocytes, SYBR Green DNA, 72 h; series mostly up to 28.7 µM
How it was run: (§1)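 P. falciparum-infected erythrocytes (0.3% parasitemia, 2.5% hematocrit) incubated with compound 72 h at 37 C, 5% CO2. Parasite DNA detected by SYBR Green after lysis, overnight at room temperature; normalised to 0.29 uM artemisinin and DMSO.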

JCK = experiment: as above; conditions: P. falciparum in erythrocytes, SYBR Green DNA, 72 h; series mostly up to 28.7 µM
How it was run: as §1

N140 = experiment: as above; conditions: P. falciparum in erythrocytes, SYBR Green DNA, 72 h; series mostly up to 28.7 µM
How it was run: as §1

P93_24 = experiment: as above; conditions: P. falciparum in erythrocytes, SYBR Green DNA, 72 h; series mostly up to 28.7 µM
How it was run: as §1

P94_40 = experiment: as above; conditions: P. falciparum in erythrocytes, SYBR Green DNA, 72 h; series mostly up to 28.7 µM
How it was run: as §1

PAD = experiment: as above; conditions: P. falciparum in erythrocytes, SYBR Green DNA, 72 h; series mostly up to 28.7 µM
How it was run: as §1

PC15 = experiment: as above; conditions: P. falciparum in erythrocytes, SYBR Green DNA, 72 h; series mostly up to 28.7 µM
How it was run: as §1

PC26 = experiment: as above; conditions: P. falciparum in erythrocytes, SYBR Green DNA, 72 h; series mostly up to 28.7 µM
How it was run: as §1

PC49 = experiment: as above; conditions: P. falciparum in erythrocytes, SYBR Green DNA, 72 h; series mostly up to 28.7 µM
How it was run: as §1

SC27B = experiment: as above; conditions: P. falciparum in erythrocytes, SYBR Green DNA, 72 h; series mostly up to 28.7 µM
How it was run: as §1

TAB109 = experiment: as above; conditions: P. falciparum in erythrocytes, SYBR Green DNA, 72 h; series mostly up to 28.7 µM
How it was run: as §1

TAB113 = experiment: as above; conditions: P. falciparum in erythrocytes, SYBR Green DNA, 72 h; series mostly up to 28.7 µM
How it was run: as §1

TAB165 = experiment: as above; conditions: P. falciparum in erythrocytes, SYBR Green DNA, 72 h; series mostly up to 28.7 µM
How it was run: as §1

W2 = experiment: as above; conditions: P. falciparum in erythrocytes, SYBR Green DNA, 72 h; series mostly up to 28.7 µM
How it was run: as §1

CRL-7250 = normal cell line; experiment: Cytotoxic Profiling of Annotated Libraries Using Quantitative High-Throughput Screening (AID 1296008); conditions: Five cell lines viability, CellTiter-Glo ATP luminescence, 48-72 h; max response: hits give low values; on max response: on the % scale 0 is the no-effect control and ±100 the full control effect
How it was run: (§2)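 Cells exposed to compounds for 48 or 72 hr at 37 degrees Celsius. Viability read as ATP-coupled luminescence with CellTiter-Glo after 10 min at room temperature.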

HEK293 = experiment: as above; conditions: Five cell lines viability, CellTiter-Glo ATP luminescence, 48-72 h; max response: hits give low values
How it was run: as §2

HaCat = experiment: as above; conditions: Five cell lines viability, CellTiter-Glo ATP luminescence, 48-72 h; max response: hits give low values
How it was run: as §2

KB-3-1 = experiment: as above; conditions: Five cell lines viability, CellTiter-Glo ATP luminescence, 48-72 h; max response: hits give low values
How it was run: as §2

NIH3T3 = experiment: as above; conditions: Five cell lines viability, CellTiter-Glo ATP luminescence, 48-72 h; max response: hits give low values
How it was run: as §2

ICS = experiment: qHTS profiling for inhibitors of Plasmodium falciparum proliferation (AID 504749);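 further: 0% = DMSO vehicle and full inhibition = artemisinin control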; conditions: P. falciparum in erythrocytes, SYBR Green DNA, 72 h; series mostly up to 28.7 µM
How it was run: as §1
Further: nearly all actives have a fitted effect of over 60% in size.

CCNC(=O)NCc1cccc(Cl)c1
inactive: Potency (HB3) | Potency (JCK) | Potency (N140) | Potency (P93_24) | Potency (P94_40) | Potency (PAD) | Potency (PC15) | Potency (PC26) | Potency (PC49) | Potency (SC27B) | Potency (TAB109) | Potency (TAB113) | Potency (TAB165) | Potency (W2) | outcome (CRL-7250) | max response (HEK293) 4.87% | max response (HaCat) -5.45% | max response (KB-3-1) 2.4% | max response (NIH3T3) 0.416%

COP(=O)(OC)OC(c1ccc(Cl)cc1)P(=O)(OC)OC (stereo not drawn)
inactive: Potency (HB3) | Potency (ICS) | Potency (JCK) | Potency (N140) | Potency (P93_24) | Potency (P94_40) | Potency (PAD) | Potency (PC15) | Potency (PC26) | Potency (PC49) | Potency (SC27B) | Potency (TAB109) | Potency (TAB113) | Potency (TAB165) | Potency (W2) | max response (CRL-7250) -8.32% | max response (HEK293) -64.4% | max response (HaCat) -2.94% | max response (KB-3-1) 0.95% | max response (NIH3T3) -38.8%

C/C=C/C=N/NC(=O)c1ccncc1
inactive: Potency (HB3) | Potency (ICS) | Potency (JCK) | Potency (N140) | Potency (P93_24) | Potency (P94_40) | Potency (PAD) | Potency (PC15) | Potency (PC26) | Potency (PC49) | Potency (SC27B) | Potency (TAB109) | Potency (TAB113) | Potency (TAB165) | Potency (W2) | max response (CRL-7250) -0.246% | max response (HEK293) -6.37% | max response (HaCat) 0.247% | max response (KB-3-1) -15.9% | max response (NIH3T3) -0.451%

Cl/C(=C\n1cncn1)c1ccc(Cl)cc1Cl
inactive: Potency (HB3) | Potency (JCK) | Potency (N140) | Potency (P93_24) | Potency (P94_40) | Potency (PAD) | Potency (PC15) | Potency (PC26) | Potency (PC49) | Potency (SC27B) | Potency (TAB109) | Potency (TAB113) | Potency (TAB165) | Potency (W2) | outcome (CRL-7250) | max response (HEK293) -2.88% | max response (HaCat) -4.78% | max response (KB-3-1) 25.3% | max response (NIH3T3) 0.11%

Cn1c(=O)c2[nH]c(Br)nc2n(C)c1=O
inactive: Potency (HB3) | Potency (ICS) | Potency (JCK) | Potency (N140) | Potency (P93_24) | Potency (PAD) | Potency (PC15) | Potency (PC26) | Potency (PC49) | Potency (SC27B) | Potency (TAB113) | Potency (TAB165) | Potency (W2) | outcome (CRL-7250) | max response (HEK293) -7.38% | max response (HaCat) -0.598% | max response (KB-3-1) -9.6% | max response (NIH3T3) -3.31%

CC1=C(C(=O)O)N2C(=O)[C@@H](NC(=O)[C@H](N)c3ccccc3)[C@H]2SC1
inactive: Potency (HB3) | Potency (ICS) | Potency (JCK) | Potency (N140) | Potency (P93_24) | Potency (P94_40) | Potency (PAD) | Potency (PC15) | Potency (PC26) | Potency (PC49) | Potency (SC27B) | Potency (TAB109) | Potency (TAB113) | Potency (TAB165) | Potency (W2) | max response (CRL-7250) -2.3% | max response (HEK293) -2.48% | max response (HaCat) 2.08% | max response (KB-3-1) 11.5% | max response (NIH3T3) 1.34%

O=S(=O)(O)c1ccc(O)cc1
inactive: Potency (HB3) | Potency (ICS) | Potency (JCK) | Potency (N140) | Potency (P93_24) | Potency (P94_40) | Potency (PAD) | Potency (PC15) | Potency (PC26) | Potency (PC49) | Potency (SC27B) | Potency (TAB109) | Potency (TAB113) | Potency (TAB165) | Potency (W2) | max response (CRL-7250) -8.14% | max response (HEK293) 2.28% | max response (HaCat) -3.34% | max response (KB-3-1) -1.6% | max response (NIH3T3) 1.54%

C=CCN1CCc2nc(N)sc2CC1
inactive: Potency (HB3) | Potency (JCK) | Potency (N140) | Potency (P94_40) | Potency (PAD) | Potency (PC15) | Potency (PC26) | Potency (PC49) | Potency (SC27B) | Potency (TAB109) | Potency (TAB113) | Potency (TAB165) | Potency (W2) | max response (CRL-7250) -5.69% | max response (HEK293) 0.777% | max response (HaCat) -12.6% | max response (KB-3-1) 3.04% | max response (NIH3T3) 2.55%

OC1C(O)C(O)C(O)C(O)C1O (stereo not drawn)
inactive: Potency (HB3) | Potency (ICS) | Potency (JCK) | Potency (N140) | Potency (P94_40) | Potency (PAD) | Potency (PC15) | Potency (PC26) | Potency (PC49) | Potency (SC27B) | Potency (TAB109) | Potency (TAB113) | Potency (TAB165) | Potency (W2) | outcome (CRL-7250) | max response (HEK293) 2.94% | max response (HaCat) 2.27% | max response (KB-3-1) -8.66% | max response (NIH3T3) -6.2%

CCCCCCCCCCCCCCCCO
inactive: Potency (HB3) | Potency (ICS) | Potency (JCK) | Potency (N140) | Potency (P93_24) | Potency (P94_40) | Potency (PAD) | Potency (PC15) | Potency (PC26) | Potency (PC49) | Potency (SC27B) | Potency (TAB109) | Potency (TAB113) | Potency (TAB165) | Potency (W2) | max response (CRL-7250) -12.4% | max response (HEK293) 1.14% | max response (HaCat) -1.51% | max response (KB-3-1) 19% | max response (NIH3T3) -5.1%

O=C(O)c1ccc(S(=O)(=O)N(Cl)Cl)cc1
inactive: Potency (HB3) | Potency (ICS) | Potency (JCK) | Potency (N140) | Potency (P93_24) | Potency (P94_40) | Potency (PAD) | Potency (PC15) | Potency (PC26) | Potency (PC49) | Potency (SC27B) | Potency (TAB109) | Potency (TAB113) | Potency (TAB165) | Potency (W2) | max response (CRL-7250) 3.6% | max response (HEK293) 3.96% | max response (HaCat) -0.853% | max response (KB-3-1) -9.69% | max response (NIH3T3) -3.94%

Reference: PubChem BioAssay (NCATS)
